Screening data deposited in PubChem by National Center for Advancing Translational Sciences (NCATS).
The full list was thinned out, with hits kept by preference.
LmPK inh – blocks Leishmania mexicana pyruvate kinase activity. Q27686. purified LmPK, Kinase-Glo ATP luminescence, 1 h. Potency, µM (top dose mostly 57.5 µM), most hits filed as inhibitors. actives 0.37% (n = 290,000)
Target sequence (Q27686 whole entry, looked up): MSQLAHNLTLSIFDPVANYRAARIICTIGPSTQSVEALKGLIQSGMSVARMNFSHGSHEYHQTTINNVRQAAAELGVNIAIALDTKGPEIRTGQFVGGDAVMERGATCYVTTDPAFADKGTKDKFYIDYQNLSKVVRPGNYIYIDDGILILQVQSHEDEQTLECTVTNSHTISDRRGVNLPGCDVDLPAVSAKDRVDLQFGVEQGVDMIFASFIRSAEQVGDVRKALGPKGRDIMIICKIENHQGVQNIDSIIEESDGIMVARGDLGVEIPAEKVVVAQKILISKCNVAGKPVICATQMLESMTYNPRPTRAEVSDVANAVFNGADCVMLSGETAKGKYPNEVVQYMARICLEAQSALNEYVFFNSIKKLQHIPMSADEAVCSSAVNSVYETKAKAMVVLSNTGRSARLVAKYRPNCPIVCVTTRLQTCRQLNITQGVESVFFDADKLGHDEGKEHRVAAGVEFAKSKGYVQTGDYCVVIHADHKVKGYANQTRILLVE
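In 50 mM imidazole pH 7.2 with 7 mM MgCl2, LmPK (0.1 nM) turned over PEP (0.5 mM) and ADP (0.1 mM) for 1 h at room temperature. Luciferase read-out of ATP.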
Shiga inhibitor – inhibitors of Shiga toxin in Vero cells; inhibition, % at 38.7 µM; Vero cells, Shiga toxin protein synthesis inhibition reporter; actives 9.2% (n = 290,000); AID 2315; in the data active means inhibition mostly above about 28%, no sharp cut-off; inactive means mostly below about 43%
Sm TGR inh – blocks Schistosoma mansoni thioredoxin glutathione reductase; Q962Y6; purified TGR, DTNB reduction, TNB absorbance 405 nm; Potency, µM (highest dose often 114 µM), most hits filed as inhibitors; actives 3% (n = 360,000); further: nearly all actives have a fitted effect of over 60% in size
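TGR 20 nM + NADPH 100 uM (dispensed conc.), cpd preinc 15 min RT; start with NADPH (500 uM addition) then DTNB (15 mM addition). Kinetic TNB absorbance, 405 nm filter. Four-parameter Hill fit across titration.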
FBPA Giardia inh – Giardia lamblia aldolase inhibition | A8B2U2 | purified Giardia FBPA | Potency, µM (doses to about 59.6 µM), actives largely listed as inhibitors | actives 0.71% (n = 290,000); further: nearly all actives have a fitted effect of over 55% in size
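Giardia FBPA (40 nM reagent) was preincubated 10 min at RT with compound (up to 57.5 uM final), then substrate plus GAPDH/TPI/NAD/arsenate coupling system with diaphorase/resazurin was added; resorufin fluorescence (525/598 nm) was read after 20 min.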
Cycloheximide cs – counter-screen for Shiga toxin inhibitors: cycloheximide protein synthesis inhibition; max response, %; cell reporter, cycloheximide protein synthesis inhibition counterscreen; AID 2314; actives 12% (n = 300,000); in the data active means max response mostly above about 13%, no sharp cut-off; inactive means mostly below about 14%; further: read at 38.3 µM for the half of the compounds with a filed dose
TbPYK inhibitor – T. brucei pyruvate kinase inhibition. Q57TT1. TbPYK enzyme, Kinase-Glo Plus ATP luminescence, 45 min. Potency, µM (top dose mostly 76.8 µM), hits mostly inhibitors. actives 0.12% (n = 410,000). AID 624173; further: nearly all actives have a fitted effect of over 50% in size
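Glycolytic pyruvate kinase of T. brucei was incubated with substrate, test compound and 130 uM ADP for 45 minutes at room temperature. Luminescent Kinase-Glo Plus signal was measured after 10 minutes.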
Large screens that a line does not name were inactive. Unless noted, the call rests on the fitted dose curve; in most records, active means well fitted curve in the direction sought with a large enough effect; inconclusive means small, poorly fitted or top-dose-only effect, or another doubt; inactive means no such curve, though single readings can be large; an effect the other way counts as inactive or inconclusive.

COc1cccc(-c2noc(-c3ccc4c(c3)OCO4)n2)c1	none
COc1ccc(C(=O)NC(C)Cc2c[nH]c3ccccc23)cc1 (stereo not drawn)	none (no result: LmPK inh, Shiga inhibitor, Sm TGR inh, FBPA Giardia inh, Cycloheximide cs)
O=C(N/N=C/C(Cl)=C/c1ccccc1)c1ccncc1	none
O=C(COc1ccc(Cl)cc1Cl)Nc1ccccn1	LmPK inh 5µM, TbPYK inhibitor inconclusive
COc1ccc(CC(=O)Nc2cccc(-c3nnc(-c4ccc(C)cc4)o3)c2)cc1OC	Cycloheximide cs 25
Brc1ccc(-c2csc(-c3ccncc3)n2)cc1	Shiga inhibitor 41.6
CC1CCC/C(=C(\C#N)c2nc(-c3cc4ccccc4oc3=O)cs2)C1 (stereo not drawn)	Shiga inhibitor 89, Cycloheximide cs 51
CCc1ccc(NC(=O)Cn2c(=O)nc(-c3ccccc3F)c3cc(Cl)ccc32)cc1	none (no result: LmPK inh, Shiga inhibitor, FBPA Giardia inh, Cycloheximide cs)
S=C(Nc1cccc2ccccc12)N1CCN(c2ncccn2)CC1	FBPA Giardia inh inconclusive, Cycloheximide cs 24.3
COc1ccc(CC(=O)Nc2ncc([N+](=O)[O-])s2)cc1OC	TbPYK inhibitor inconclusive
Cc1cccc(/C=C2\CCC(=C3SCCCS3)C2=O)c1	LmPK inh inconclusive, Shiga inhibitor 79.9, Cycloheximide cs 44.4
Cc1cc(C)nc(NN2C(=O)/C(=C/c3ccccc3)SC2=S)n1	none
CC(=O)c1ccc(NC(=O)CC2Sc3ccccc3NC2=O)cc1 (stereo not drawn)	none (no result: LmPK inh, Shiga inhibitor, FBPA Giardia inh, Cycloheximide cs)
C#C[C@]1(OC(C)=O)CC[C@H]2[C@@H]3CCC4=C/C(=N/O)CC[C@@H]4[C@H]3CC[C@@]21CC	none (no result: LmPK inh, Shiga inhibitor, Sm TGR inh, FBPA Giardia inh, Cycloheximide cs)
COc1cccc(/C=N/Nc2ncccc2[N+](=O)[O-])c1OC	LmPK inh 14µM, TbPYK inhibitor inconclusive
O=C(O)c1nn(-c2ccccc2-c2n[nH]c(=O)[nH]c2=O)c(=O)[nH]c1=O	Sm TGR inh 11µM, FBPA Giardia inh inconclusive (no result: TbPYK inhibitor)
CCOC(=O)c1cc(C)sc1/N=C/C1C(=O)CCCC1=O	Sm TGR inh inconclusive
O=C(CSc1ncccn1)Nc1cccc2ccccc12	Cycloheximide cs 21.8
Cc1snc(SCC(=O)c2ccc(F)cc2)c1C#N	Shiga inhibitor 105, Cycloheximide cs 34
Cc1cc(-c2ccc(Br)cc2)n[nH]1	Shiga inhibitor 82, Cycloheximide cs 31
Cn1c(=O)c2c(ncn2CC(=O)Nc2cc(Cl)cc(Cl)c2)n(C)c1=O	none (no result: LmPK inh, Shiga inhibitor, FBPA Giardia inh, Cycloheximide cs)
CCOC(=O)CCCn1ncn2c(cc3occc32)c1=O	Cycloheximide cs 55
O=C(c1ccccc1)c1cc(-c2ccccc2)on1	LmPK inh inconclusive, Cycloheximide cs 19
COc1cccc(/C=N/NC(=O)c2cnn(-c3ccccc3)c2N)c1	Shiga inhibitor 72, Cycloheximide cs 46
Cc1ccc(NC(=O)C2C3C=CC(O3)C2C(=O)O)c(C)c1 (stereo not drawn)	Sm TGR inh 35µM
COc1cccc(CN2CCNC(=O)C2CC(=O)NC2CCCCC2)c1OC (stereo not drawn)	Sm TGR inh 45µM (no result: FBPA Giardia inh)
CC(C)(C)NC(=O)/C=C/c1cccc(C(F)(F)F)c1	Cycloheximide cs 14
Cc1ccc(N2C(=O)CC(Sc3ccccc3C(=O)O)C2=O)cc1C (stereo not drawn)	Sm TGR inh 4µM
CCc1ccc2c(c1)C1(NN=C(c3cccc4ccccc34)S1)C(=O)N2 (stereo not drawn)	Shiga inhibitor 48, FBPA Giardia inh inconclusive (no result: TbPYK inhibitor)
Cc1ccc(S(=O)(=O)CCC(=O)N(C)C2CCCCC2)cc1	Cycloheximide cs 13
COc1ccc(NC(=O)c2cc(=O)c3ccccc3o2)cn1	none
Cc1ccc(-c2nc3cc(NS(=O)(=O)c4ccc(C)cc4)ccc3o2)cc1	none
COC(=O)C/C=C\[C@@H](C)[C@@H](/C=N\O[C@@H](C)CN1CCCCc2nc(C)c(C)cc21)OC	none (no result: LmPK inh, Shiga inhibitor, Sm TGR inh, Cycloheximide cs, TbPYK inhibitor)
CC(C)CC(=O)Nc1nnc(S(=O)(=O)N(CC(C)C)c2ccccc2)s1	none (no result: LmPK inh, Shiga inhibitor, FBPA Giardia inh, Cycloheximide cs)
COc1ccc(Cl)cc1NC(=O)CN(C)C(=O)Cc1n[nH]c(=O)c2ccccc12	none (no result: LmPK inh, Shiga inhibitor, FBPA Giardia inh, Cycloheximide cs)
COc1c(C)c2c(c(O)c1CC=C(C)CCC(=O)OCCN1CCOCC1)C(=O)OC2	none (no result: LmPK inh, Sm TGR inh)
Cc1cccc(C(O)c2ncc(-c3ccccc3F)[nH]2)c1C (stereo not drawn)	none (no result: LmPK inh, Shiga inhibitor, Sm TGR inh, FBPA Giardia inh, Cycloheximide cs)
O=C(NCc1ccco1)C1CC(c2ccc(Cl)cc2)=NO1 (stereo not drawn)	Cycloheximide cs 26.7
CC(OC(=O)/C=C/c1ccccc1)C(=O)Nc1ccc2c(c1)OCCO2 (stereo not drawn)	none (no result: LmPK inh, Shiga inhibitor, FBPA Giardia inh, Cycloheximide cs)
